Test results taken from the supplement of paper PMC11732987, “Enantioselective OTUD7B fragment discovery through chemoproteomics screening and high-throughput optimisation” (Communications Chemistry, 2025).

What was measured:
Test in all cases: log2 ratio of Biotin-Ahx-Ub-VS probe labelling (fragment/DMSO); higher = less target engagement (more negative = stronger competition), active = hit call of the paper (q ≤ 0.05, log2 ratio ≤ -1)
Conditions in all cases: compound concentration: 200 uM; treatment time: 3 h
USP9X = USP9X (UniProt Q93008)
Outline: (§1)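 HEK293T lysate (495 µg per sample, in Tris/CHAPS/IGEPAL buffer with protease inhibitors) was treated in triplicate with fragment at 200 µM or with DMSO for 3 h. It was then treated with Biotin-Ahx-Ub-VS (0.5 µM final) for 1 h. Labelled DUBs were NeutrAvidin-enriched, digested with LysC and trypsin, and run by diaPASEF LC-MS/MS. Spectronaut label-free quantities were global-median-normalised. Values are average log2 ratios fragment/DMSO by unpaired t-test, using proteins with ≥2 unique peptides.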

UniProt O00487 = molecular target: UniProt O00487
Outline: as §1

UniProt O00507 = molecular target: UniProt O00507
Outline: as §1

UniProt P51784 = molecular target: UniProt P51784
Outline: as §1

UniProt Q5T2D3 = molecular target: T1, UniProt Q5T2D3
T1 sequence (whole entry): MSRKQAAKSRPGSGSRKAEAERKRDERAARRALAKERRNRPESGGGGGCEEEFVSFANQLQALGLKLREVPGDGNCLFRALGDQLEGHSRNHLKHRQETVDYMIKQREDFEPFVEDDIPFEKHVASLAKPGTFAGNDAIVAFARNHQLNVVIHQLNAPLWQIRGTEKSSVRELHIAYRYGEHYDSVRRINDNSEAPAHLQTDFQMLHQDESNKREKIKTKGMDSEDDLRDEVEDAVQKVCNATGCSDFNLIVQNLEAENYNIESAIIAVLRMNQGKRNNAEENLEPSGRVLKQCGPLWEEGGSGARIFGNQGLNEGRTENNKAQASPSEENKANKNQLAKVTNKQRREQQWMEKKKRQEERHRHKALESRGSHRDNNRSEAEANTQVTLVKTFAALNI
Outline: as §1

UniProt Q8TE49 = molecular target: T2, UniProt Q8TE49
T2 sequence (whole entry): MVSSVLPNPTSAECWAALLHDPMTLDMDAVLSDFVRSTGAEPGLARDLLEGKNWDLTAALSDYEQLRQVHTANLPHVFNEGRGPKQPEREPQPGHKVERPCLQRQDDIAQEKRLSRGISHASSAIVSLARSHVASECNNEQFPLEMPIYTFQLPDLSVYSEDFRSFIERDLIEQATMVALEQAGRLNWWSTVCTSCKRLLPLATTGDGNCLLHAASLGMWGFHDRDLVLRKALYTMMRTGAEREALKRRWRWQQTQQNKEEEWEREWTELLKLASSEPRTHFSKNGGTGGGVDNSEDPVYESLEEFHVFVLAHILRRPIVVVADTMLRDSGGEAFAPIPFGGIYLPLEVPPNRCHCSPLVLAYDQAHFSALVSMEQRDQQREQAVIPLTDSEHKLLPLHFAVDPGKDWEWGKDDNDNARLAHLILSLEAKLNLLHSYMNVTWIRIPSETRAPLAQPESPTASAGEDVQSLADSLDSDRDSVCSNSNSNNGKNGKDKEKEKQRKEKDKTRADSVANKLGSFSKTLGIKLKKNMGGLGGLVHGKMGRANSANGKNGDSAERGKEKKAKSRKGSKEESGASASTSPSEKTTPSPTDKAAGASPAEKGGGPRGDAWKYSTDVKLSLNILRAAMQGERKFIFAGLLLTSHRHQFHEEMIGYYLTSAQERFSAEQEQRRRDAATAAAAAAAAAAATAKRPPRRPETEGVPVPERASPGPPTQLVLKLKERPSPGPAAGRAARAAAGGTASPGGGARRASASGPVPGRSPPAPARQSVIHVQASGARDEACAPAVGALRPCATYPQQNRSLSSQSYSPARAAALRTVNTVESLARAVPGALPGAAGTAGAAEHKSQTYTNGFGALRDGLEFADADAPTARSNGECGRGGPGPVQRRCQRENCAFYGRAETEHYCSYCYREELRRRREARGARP
Outline: as §1

UniProt Q9P2H5 = molecular target: T3, UniProt Q9P2H5
T3 sequence (whole entry): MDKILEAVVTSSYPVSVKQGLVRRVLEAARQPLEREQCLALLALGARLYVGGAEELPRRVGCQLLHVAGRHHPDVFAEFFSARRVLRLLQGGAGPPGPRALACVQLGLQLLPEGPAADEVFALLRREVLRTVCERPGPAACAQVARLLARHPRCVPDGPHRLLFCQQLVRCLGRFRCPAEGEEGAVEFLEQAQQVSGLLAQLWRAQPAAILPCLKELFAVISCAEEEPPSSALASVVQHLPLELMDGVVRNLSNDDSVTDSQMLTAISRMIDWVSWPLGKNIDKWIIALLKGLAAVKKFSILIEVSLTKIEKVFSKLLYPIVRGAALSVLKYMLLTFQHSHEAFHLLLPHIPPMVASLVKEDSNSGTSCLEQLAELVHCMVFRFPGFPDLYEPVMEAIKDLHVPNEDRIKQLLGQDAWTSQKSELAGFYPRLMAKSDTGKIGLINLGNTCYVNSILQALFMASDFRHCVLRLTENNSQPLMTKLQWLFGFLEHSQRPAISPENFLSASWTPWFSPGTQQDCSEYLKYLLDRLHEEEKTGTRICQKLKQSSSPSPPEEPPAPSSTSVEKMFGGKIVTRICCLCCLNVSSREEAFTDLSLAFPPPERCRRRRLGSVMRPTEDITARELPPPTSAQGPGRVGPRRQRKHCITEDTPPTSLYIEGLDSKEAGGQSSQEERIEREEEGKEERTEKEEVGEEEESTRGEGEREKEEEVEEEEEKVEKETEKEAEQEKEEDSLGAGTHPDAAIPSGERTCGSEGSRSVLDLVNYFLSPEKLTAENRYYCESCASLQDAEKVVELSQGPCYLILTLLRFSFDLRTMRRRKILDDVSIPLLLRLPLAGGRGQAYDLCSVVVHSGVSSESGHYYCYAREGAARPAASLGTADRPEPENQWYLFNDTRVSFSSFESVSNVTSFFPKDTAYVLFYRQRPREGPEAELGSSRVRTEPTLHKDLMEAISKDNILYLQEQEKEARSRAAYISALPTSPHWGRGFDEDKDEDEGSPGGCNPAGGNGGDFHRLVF
Outline: as §1

UniProt Q9UGI0 = molecular target: T4, UniProt Q9UGI0
T4 sequence (whole entry): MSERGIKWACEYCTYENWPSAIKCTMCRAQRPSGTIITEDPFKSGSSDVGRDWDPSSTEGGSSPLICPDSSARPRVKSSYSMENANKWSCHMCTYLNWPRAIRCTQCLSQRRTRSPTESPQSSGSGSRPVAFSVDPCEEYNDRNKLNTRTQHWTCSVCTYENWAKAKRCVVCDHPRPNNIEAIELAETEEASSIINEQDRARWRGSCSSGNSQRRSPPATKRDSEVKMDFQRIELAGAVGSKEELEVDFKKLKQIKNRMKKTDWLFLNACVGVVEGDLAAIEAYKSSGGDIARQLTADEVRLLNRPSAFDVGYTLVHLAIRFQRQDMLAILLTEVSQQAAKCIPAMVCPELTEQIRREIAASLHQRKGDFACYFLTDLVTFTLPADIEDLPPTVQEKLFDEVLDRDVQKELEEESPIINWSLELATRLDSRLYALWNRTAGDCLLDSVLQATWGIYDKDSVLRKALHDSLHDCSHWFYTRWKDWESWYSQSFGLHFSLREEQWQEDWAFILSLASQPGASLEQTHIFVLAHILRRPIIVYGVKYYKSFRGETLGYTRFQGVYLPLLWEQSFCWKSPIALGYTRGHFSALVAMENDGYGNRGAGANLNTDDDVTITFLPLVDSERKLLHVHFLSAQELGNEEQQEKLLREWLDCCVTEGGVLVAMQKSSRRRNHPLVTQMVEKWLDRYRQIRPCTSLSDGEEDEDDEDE
Outline: as §1

YOD1 = molecular target: T5, YOD1 (UniProt Q5VVQ6)
T5 sequence (whole entry): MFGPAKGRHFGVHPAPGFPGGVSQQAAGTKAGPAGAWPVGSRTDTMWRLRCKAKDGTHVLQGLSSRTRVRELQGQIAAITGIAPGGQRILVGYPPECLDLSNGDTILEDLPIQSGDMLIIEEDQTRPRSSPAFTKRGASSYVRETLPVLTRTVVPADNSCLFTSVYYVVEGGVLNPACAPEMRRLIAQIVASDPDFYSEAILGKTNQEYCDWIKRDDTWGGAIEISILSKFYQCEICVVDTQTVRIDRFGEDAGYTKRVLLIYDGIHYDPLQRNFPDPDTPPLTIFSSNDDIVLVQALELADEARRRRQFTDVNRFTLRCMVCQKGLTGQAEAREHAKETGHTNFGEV
Outline: as §1

Measured: log2 ratio of Biotin-Ahx-Ub-VS probe labelling

UniProt O00487, sequence (O00487 whole entry): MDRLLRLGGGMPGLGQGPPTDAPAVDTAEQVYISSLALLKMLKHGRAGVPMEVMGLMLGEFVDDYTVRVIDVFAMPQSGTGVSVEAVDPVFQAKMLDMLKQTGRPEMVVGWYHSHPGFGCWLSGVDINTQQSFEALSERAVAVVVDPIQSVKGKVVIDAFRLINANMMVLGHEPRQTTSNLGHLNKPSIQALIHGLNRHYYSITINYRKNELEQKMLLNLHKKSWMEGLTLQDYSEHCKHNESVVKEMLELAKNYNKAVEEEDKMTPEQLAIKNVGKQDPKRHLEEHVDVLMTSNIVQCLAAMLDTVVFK
UniProt O00507, sequence (O00507 whole entry): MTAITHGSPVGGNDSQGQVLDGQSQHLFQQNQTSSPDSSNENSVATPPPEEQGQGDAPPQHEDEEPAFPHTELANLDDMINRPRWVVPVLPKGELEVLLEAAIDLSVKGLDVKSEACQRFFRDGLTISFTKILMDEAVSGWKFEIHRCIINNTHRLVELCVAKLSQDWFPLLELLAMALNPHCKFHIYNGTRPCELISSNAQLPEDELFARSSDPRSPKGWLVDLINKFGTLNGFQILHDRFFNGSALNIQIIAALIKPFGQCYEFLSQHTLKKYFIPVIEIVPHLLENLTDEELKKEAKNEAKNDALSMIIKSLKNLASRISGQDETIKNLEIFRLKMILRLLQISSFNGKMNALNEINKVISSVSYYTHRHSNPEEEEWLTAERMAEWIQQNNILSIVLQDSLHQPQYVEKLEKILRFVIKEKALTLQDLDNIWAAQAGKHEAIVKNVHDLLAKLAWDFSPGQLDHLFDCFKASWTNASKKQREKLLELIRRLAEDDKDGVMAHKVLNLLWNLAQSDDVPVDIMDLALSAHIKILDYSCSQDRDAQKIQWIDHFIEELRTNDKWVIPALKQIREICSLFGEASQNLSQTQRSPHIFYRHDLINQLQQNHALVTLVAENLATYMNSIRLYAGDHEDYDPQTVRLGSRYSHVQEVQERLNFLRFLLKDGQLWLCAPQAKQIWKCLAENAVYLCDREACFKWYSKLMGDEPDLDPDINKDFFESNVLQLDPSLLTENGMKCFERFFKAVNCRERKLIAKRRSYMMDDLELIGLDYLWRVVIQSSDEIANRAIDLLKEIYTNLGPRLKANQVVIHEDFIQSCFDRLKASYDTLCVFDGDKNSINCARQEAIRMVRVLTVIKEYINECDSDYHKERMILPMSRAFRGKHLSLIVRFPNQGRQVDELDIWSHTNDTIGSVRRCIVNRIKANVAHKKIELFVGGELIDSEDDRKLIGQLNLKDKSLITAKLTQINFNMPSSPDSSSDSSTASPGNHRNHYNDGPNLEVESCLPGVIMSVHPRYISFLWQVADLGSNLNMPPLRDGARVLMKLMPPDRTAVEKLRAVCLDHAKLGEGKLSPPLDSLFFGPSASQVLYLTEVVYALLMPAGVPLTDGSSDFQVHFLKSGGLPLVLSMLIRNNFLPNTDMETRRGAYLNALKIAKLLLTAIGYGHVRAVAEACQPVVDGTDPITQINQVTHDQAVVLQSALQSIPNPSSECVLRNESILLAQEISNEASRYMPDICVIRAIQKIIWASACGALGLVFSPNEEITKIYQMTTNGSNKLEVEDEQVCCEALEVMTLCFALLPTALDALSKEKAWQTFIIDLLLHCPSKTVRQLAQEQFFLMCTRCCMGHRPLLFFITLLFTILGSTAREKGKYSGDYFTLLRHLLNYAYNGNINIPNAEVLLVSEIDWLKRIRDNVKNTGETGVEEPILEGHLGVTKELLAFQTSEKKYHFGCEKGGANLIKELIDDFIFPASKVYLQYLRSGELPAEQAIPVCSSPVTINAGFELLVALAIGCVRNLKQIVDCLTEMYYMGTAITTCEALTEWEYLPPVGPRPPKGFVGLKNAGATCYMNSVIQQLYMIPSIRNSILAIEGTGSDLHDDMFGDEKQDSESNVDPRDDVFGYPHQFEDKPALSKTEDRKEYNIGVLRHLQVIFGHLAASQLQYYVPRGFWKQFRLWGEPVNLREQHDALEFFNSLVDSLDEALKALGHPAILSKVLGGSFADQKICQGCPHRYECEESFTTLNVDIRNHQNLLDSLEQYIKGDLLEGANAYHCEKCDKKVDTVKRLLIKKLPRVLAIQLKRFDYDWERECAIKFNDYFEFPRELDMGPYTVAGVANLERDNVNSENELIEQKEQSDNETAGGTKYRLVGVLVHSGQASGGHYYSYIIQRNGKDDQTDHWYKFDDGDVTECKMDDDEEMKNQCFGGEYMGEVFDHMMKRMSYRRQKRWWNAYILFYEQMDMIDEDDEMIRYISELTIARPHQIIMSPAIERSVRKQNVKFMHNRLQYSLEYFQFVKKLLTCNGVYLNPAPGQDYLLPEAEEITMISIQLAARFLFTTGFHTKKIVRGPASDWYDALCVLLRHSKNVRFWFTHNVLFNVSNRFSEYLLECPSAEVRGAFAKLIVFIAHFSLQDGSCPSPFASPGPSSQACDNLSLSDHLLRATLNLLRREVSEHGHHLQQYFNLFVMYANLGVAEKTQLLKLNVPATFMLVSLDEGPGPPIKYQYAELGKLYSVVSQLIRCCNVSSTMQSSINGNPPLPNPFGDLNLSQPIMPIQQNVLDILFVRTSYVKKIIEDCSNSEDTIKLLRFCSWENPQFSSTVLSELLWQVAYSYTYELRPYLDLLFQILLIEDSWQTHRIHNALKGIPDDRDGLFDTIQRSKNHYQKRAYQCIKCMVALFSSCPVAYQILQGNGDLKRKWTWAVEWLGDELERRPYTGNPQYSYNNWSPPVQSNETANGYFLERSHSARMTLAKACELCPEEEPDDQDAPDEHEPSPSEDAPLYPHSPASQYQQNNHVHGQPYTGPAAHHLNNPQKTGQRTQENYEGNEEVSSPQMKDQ
UniProt P51784, sequence (P51784 whole entry): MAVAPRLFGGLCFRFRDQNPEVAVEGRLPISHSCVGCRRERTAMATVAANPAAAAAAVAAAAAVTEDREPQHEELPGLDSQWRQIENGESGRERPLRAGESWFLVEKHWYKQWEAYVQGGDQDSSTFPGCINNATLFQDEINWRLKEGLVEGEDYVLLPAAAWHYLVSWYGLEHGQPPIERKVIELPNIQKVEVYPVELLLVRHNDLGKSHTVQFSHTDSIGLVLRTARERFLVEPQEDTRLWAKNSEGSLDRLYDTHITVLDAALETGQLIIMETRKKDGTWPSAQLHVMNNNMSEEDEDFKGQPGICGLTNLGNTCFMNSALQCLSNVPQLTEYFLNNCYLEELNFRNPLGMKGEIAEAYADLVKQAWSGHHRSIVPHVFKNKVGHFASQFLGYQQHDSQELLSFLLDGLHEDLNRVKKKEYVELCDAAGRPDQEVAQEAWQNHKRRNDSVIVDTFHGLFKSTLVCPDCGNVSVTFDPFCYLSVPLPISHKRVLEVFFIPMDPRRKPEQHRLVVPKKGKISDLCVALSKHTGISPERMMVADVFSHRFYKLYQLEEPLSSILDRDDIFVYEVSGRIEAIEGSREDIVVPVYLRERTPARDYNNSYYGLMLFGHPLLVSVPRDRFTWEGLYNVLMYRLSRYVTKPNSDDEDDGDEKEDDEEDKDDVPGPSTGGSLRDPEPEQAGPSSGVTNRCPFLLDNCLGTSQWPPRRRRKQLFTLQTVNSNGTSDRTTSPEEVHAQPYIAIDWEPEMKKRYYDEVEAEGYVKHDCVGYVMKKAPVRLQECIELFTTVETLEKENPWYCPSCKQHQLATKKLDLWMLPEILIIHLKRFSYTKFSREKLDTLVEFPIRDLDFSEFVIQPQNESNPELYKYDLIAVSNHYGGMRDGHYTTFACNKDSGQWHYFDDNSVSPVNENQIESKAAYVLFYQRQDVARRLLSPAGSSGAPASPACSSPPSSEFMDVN

Cc1ccccc1OCC(=O)N1CCN(C(=O)CCl)CC1
inactive: USP9X -0.0136 | UniProt O00487 0.0797 | UniProt O00507 0.258 | UniProt P51784 -0.215 | UniProt Q5T2D3 -0.106 | UniProt Q8TE49 -0.335 | UniProt Q9P2H5 -0.172 | UniProt Q9UGI0 -0.104 | YOD1 -0.00243
